Experimental data published in PubChem BioAssay (EPA / NIEHS).
Activity calls are given as the source filed them. How the source made its calls: active means hit-call score of the fitted dose curve at least 0.9, where 1 is the maximum; inactive means score below 0.9.

read-out: UDP glucuronosyltransferase (UGT1A6), UGT1A6 (gene 54578); assay: LTEA_HepaRG_UGT1A6: Life Technologies and Expression Analysis (LTEA) Assay for UDP glucuronosyltransferase (UGT1A6) using HepaRG (AID 2283539); settings: mRNA level, 48 h; actives raise or lower the signal
Method: LTEA_HepaRG is a cell based, multiplexed-readout assay that uses HepaRG, a human liver cell line, with measurements taken at 48 hours after chemical dosing on a 96-well plate.LTEA_HepaRG_UGT1A6 is one of 102 assay component(s) measured in the LTEA HepaRG cell culture assay. It is a marker of NR mediated metabolism.Data from the assay component LTEA_HepaRG_UGT1A6 was analyzed into 1 endpoint. This assay endpoint, LTEA_HepaRG_UGT1A6, was analyzed with bidirectional fitting relative to DMSO as the negative control and baseline of activity. Using a type of inducible reporter, measures of mRNA induction for gain or loss-of-signal activity can be used to understand regulation of transcription factor activity. To generalize the intended target to other relatable targets, this assay endpoint is annotated to the transferase intended target family, where the subfamily is glucuronosyltransferase.
A total of 1060 chemcials from the ToxCast library were tested in eight-point concentration-response experiments. Cell culture and cytotoxicity assays were conducted at Thermo Fisher Scientific's Custom Services facility (Madison, WI). A single lot of human HepaRG cells (Thermo Fisher Scientific, Frederick, MD) was used for the cell culture experiments. 96-well format collagen type I coated plates of human HepaRG cells were prepared using established methods. Briefly, cryopreserved HepaRG cells were thawed, plated at a density of approximately 100,000 cells/well in HepaRG Thaw, Plate, and General Purpose media (HPRG770, Thermo Fisher Scientific), and incubated for 48 hours. 0.5% DMSO was selected as vehicle control to balance the requisite need of DMSO in HepaRG cultures to maintain differentiation (for example, baseline metabolism, proportions of hepatocytes vs. cholangiocytes), while enabling further hepatic receptor pathway activation (for example, PXR and CAR) in response to chemical exposure. 48 hours after plating, the culture medium was replaced with HepaRG Serum-Free Incudtion Media. Cells were exposed to each test chemical in duplicate and maintained in CO2 incubators for another 48 hours. Chemical plates were thawed to room temperature and 200x concentrations of treatment groups were prepared. 8-point conentration-reponse curves were made with the highest exposure at 100 uM, followed by half-log dilutions, all in 0.5% DMSO. Each test plate contained variouse controls, induction positive controls (1mM phenobarbital), cytotoxicity positive controls ([…] aflatoxin B1), vehicle controls (0.5% DMSO), and total lysis controls (0.5% DMSO). Cell morphology images were taken using an Essen IncuCyte FLR automated microscope, with six 96-well plates imaged in about 24 minutes. Images were captured and exported and JPEG files. Spent culture media was transfered to black-well plates for the LDH assay, and remaining media was sorted at -80 C for later use. Cells were treated with RLT buffer and frozen until shipped for gene expression analysis. Total RNA was isolated from the cell suspension in 75 uL of Buffer RLT (Qiagen, Germantown, MD 20874) by Quintiles/Expression Analysis (Durham, NC) using a custom isolation procedure. Total RNA from each plate well was transferred to a preamplification plate. Fluidigm's 96.96 Dynamic ArrayTM (Fluidigm, Amsterdam, the Netherlands) technology was used for gene expression analyses by quantitative reverse transcription polymerase chain reaction (qRT-PCR, performed by Quintiles/Expression Analysis, Durham, NC)89. Standard TaqManTM Assays (Applied Biosystems/ThermoFisher Scientific, Foster City, CA) were used to assess the expression of 93 genes selected based on their selectivity and sensitivity to important hepatic receptors known to be modulated by environmental chemicals; importance in human hepatocyte functionality; and hepatotoxicity. […]

Row | Compound | outcome | AC50
1 | Cc1cn([C@H]2C=C[C@@H](CO)O2)c(=O)[nH]c1=O | inactive | –
2 | CCCCOC(=O)CCCCC(=O)OCCCC | inactive | –
3 | O=C1NC(=O)C(c2ccccc2)(c2ccccc2)N1 | inactive | –
4 | Cc1ccc(-c2cc(C(F)(F)F)nn2-c2ccc(S(N)(=O)=O)cc2)cc1 | – | 71.6 µM (active)
5 | CCc1cc(C2=C(C(=O)O)N(c3ccccc3C(F)(F)F)S(=O)(=O)c3ccccc32)cc2c1OCO2 | – | 74.8 µM (active)
6 | CC(=O)OC1CC(C)OC(C)O1 (stereo not given) | inactive | –
7 | CCCCCCC(C=O)=Cc1ccccc1 | inactive | –
8 | C=CCc1ccc(OC)c(OC)c1 | inactive | –
9 | CCc1nc(N)nc(N)c1-c1ccc(Cl)cc1 | inactive | –
10 | COC(=O)CCC(=O)OC | inactive | –
11 | CC(C)c1cccc(C(C)C)c1NC(=O)NS(=O)(=O)c1cc(C(C)(C)O)co1 | inactive | –
12 | N[C@@H](Cc1c[nH]c2ccccc12)C(=O)O | inactive | –
13 | CO[C@@H]1COCC[C@@H]1N[C@@H]1CC[C@@](C(=O)N2CCc3ncc(C(F)(F)F)cc3C2)(C(C)C)C1 | inactive | –
14 | OCC(CO)n1cnc(-c2ccc(F)cc2)c1-c1ccnc(Oc2ccccc2)n1 | inactive | –
15 | c1ccc2occc2c1 | inactive | –
16 | CS(=O)(=O)c1ccc([C@@H](C[C@H]2CCC(=O)C2)C(=O)Nc2cnccn2)cc1Cl | inactive | –
17 | CC(COCC(C)OC(=O)c1ccccc1)OC(=O)c1ccccc1 (stereo not given) | inactive | –
18 | CCCCc1nc2cccnc2n1Cc1ccc(-c2ccccc2-c2nnn[nH]2)cc1 | inactive | –
19 | CN(C)CCCN1c2ccccc2Sc2ccc(Cl)cc21 | inactive | –
20 | CC(=O)[C@@]1(O)CC[C@H]2[C@@H]3CCC4=CC(=O)CC[C@]4(C)[C@H]3CC[C@@]21C | inactive | –

Row | Compound | outcome | AC50
21 | O=[Si]=O | inactive | –
22 | CCCC[C@H]1CN(CC2CCOCC2)C(=O)OC12CCN(C1(C)CCN(C(=O)c3c(C)ncnc3C)CC1)CC2 | inactive | –
23 | C/C=C/c1ccc(OC)cc1 | inactive | –
24 | O=C(O)CN(CC(=O)O)CC(=O)O | inactive | –
25 | Oc1ccccc1O | inactive | –
26 | C#CC(O)C(CC)CCCC (stereo not given) | inactive | –
27 | Nc1nc(Cl)nc2c1ncn2[C@H]1C[C@H](O)[C@@H](CO)O1 | – | 2.42 µM (active)
28 | Cc1c(C)c2c(c(C)c1O)CCC(C)(COc1ccc(CC3SC(=O)NC3=O)cc1)O2 (stereo not given) | inactive | –
29 | CSc1ccc(Oc2ccc(S(N)(=O)=O)cc2CN(C)C)cc1C | inactive | –
30 | Cc1occc(=O)c1O | inactive | –
31 | C=CCCCCCCCCCCCC | inactive | –
32 | CC1=C(C)S(=O)(=O)CCS1(=O)=O | – | 0.282 µM (active)
33 | O=C(N[C@@H](c1ccccc1)[C@@H]1CCCCN1)c1cccc(C(F)(F)F)c1Cl | – | 69.1 µM (active)
34 | NC1CCCCC1 | inactive | –
35 | O=C1c2c(O)cccc2Cc2cccc(O)c21 | inactive | –
36 | NCCOCCOCCN | inactive | –
37 | CC(C)(O)c1ccc(CNC(=O)c2cccnc2Oc2ccc(F)cc2)cc1 | inactive | –
38 | NC(=Nc1ccccc1)Nc1ccccc1 | inactive | –
39 | CC(=O)CC(c1ccccc1)c1c(O)c2ccccc2oc1=O (stereo not given) | inactive | –
40 | CCCC(=O)O | inactive | –
